Screens (PubChem)
Compounds with a hit are over-represented: about 7.3% of the library has one in this group of screens.
HCV inhibitor = blocks hepatitis C virus | Huh7.5.1 HCVcc-Cre infection, luciferase reporter, 44 h | Potency, µM (titrated, usually from 41.8 µM), for inactives: at the highest dose activity change, negative = inhibition, hits mostly inhibitors | hit rate 3.4% among 340,000 | AID 651820; further: potency means the concentration at half of the fitted maximal effect
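After 44 h co-culture of compound, cells and HCVcc-Cre (~0.5 moi), substrate is added for 15 min at room temperature and luciferase measured over 15 sec. Cells were seeded at 1,000/well and pre-cultured 4 h.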
HCMV inh = inhibitors of human cytomegalovirus; HFF cells, HCMV-luciferase reporter, 72 h; stronger effect = lower value; activity change, negative = inhibition, % at 57.5 µM; hit rate 4.5% among 410,000; AID 1259415; in the data active means activity change below about -60%; inconclusive means no clear call, values can overlap the other calls; inactive means above about -39%
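Compounds were evaluated in HFFs infected with an HCMV luciferase reporter virus (MOI 1 PFU/cell). Luciferase in lysates collected 72 h post infection served as the replication measure.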
AmpC detergent = inhibitors of E. coli AmpC beta-lactamase with detergent. AmpC hydrolysis of nitrocefin, absorbance 480 nm, 0.01% Triton. Potency, µM (top dose mostly 114 µM), without a hit: at the top dose activity change, negative = inhibition, hits mostly inhibitors. hit rate 0.041% among 370,000. AID 485294;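 further: potency means the concentration at half of the fitted maximal effect; 0% = no-compound wells and -100% = no-enzyme wells; nearly all actives have a fitted effect of over 25% in size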
Target sequence (P00811 whole entry, looked up): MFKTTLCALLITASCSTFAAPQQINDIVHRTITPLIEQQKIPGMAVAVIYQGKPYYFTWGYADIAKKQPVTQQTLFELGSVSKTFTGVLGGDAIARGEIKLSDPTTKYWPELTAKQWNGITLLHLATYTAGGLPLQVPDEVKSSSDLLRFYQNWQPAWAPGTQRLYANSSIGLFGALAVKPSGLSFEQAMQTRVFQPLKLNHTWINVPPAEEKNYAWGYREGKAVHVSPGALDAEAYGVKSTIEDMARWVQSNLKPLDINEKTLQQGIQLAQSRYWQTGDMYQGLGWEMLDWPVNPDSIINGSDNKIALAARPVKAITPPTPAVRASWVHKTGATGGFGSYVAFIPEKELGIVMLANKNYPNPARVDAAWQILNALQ
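20 mM phosphate pH 7.0 + 0.01% (detergent screen) or 0.0001% Triton X-100; 5.3 nM AmpC reagent; cpd preinc 15 min RT; nitrocefin (800 uM stock) to start; A480 q20 s × 4 min; Activity was normalised to no-enzyme and no-compound control wells.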
FMDV antiviral = antivirals against foot and mouth disease virus; FMDV antiviral cell-based qHTS; Potency, µM (doses to about 57.9 µM), for inactives: top-dose activity change, negative = inhibition, usual class: inhibitors; hit rate 1.2% among 410,000; AID 1159524; calls by dose curve; tested in HEK293T cells; further: read-out not given here; potency means the concentration at half of the fitted maximal effect; nearly all actives have a fitted effect of over 45% in size
AmpC inh no detg = AmpC beta-lactamase inhibition without detergent | hit rate 0.52% among 330,000 | AmpC nitrocefin hydrolysis, absorbance 480 nm, 0.0001% Triton | AID 485341 | Potency, µM (highest dose often 57.1 µM), for the others: at the highest dose activity change, negative = inhibition, usual class: inhibitors;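 further: potency means the concentration at half of the fitted maximal effect; plate controls were no compound for no effect and no enzyme for full effect; nearly all actives have a fitted effect of over 20% in size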
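AmpC (5.3 nM in the dispensed reagent) in 20 mM phosphate pH 7.0 with 0.01% (detergent screen) or 0.0001% Triton X-100 was preincubated with compounds for 15 min at room temperature. Nitrocefin was then added from an 800 uM solution, and hydrolysis was followed at 480 nm.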
* = called active by the depositor; [ ] = remark or other dose. Unless noted, the call rests on the fitted dose curve; in most records, active means well fitted curve in the direction sought with a large enough effect; inconclusive means small, poorly fitted or top-dose-only effect, or another doubt; inactive means no such curve, though single readings can be large; an effect the other way counts as inactive or inconclusive. Unless noted, on the % scale 0 is the no-effect control and ±100 the full control effect.

How did O=C(Nc1ccc2c(c1)N(S(=O)(=O)c1cccs1)CCC2)c1c(F)cccc1Cl do in these assays?
HCV inhibitor: 14.1µM*; HCMV inh: -26.6; AmpC detergent: -7.9%; FMDV antiviral: 2.9%; AmpC inh no detg: -44.4%

Results for Cc1ccccc1OCCNc1cc(N2CCN(CCO)CC2)ccc1[N+](=O)[O-] ?
HCV inhibitor: inconclusive; HCMV inh: -37.8; AmpC detergent: -13.5%; FMDV antiviral: 0.0%; AmpC inh no detg: 109.0%

What do the screens show for `O=C(Nc1cc(C(F)(F)F)cc(C(F)(F)F)c1)Nc1cnn(-c2ccc([N+](=O)[O-])cc2)c1C(F)(F)F`?
HCV inhibitor: inconclusive; HCMV inh: -26.0; AmpC detergent: 6.9%; FMDV antiviral: -47.6%; AmpC inh no detg: -22.8%

How did CCn1nc(NC(=O)C(C)C)c2cc3cccc(C)c3nc21 do in these assays?
HCV inhibitor: inconclusive; HCMV inh: -24.8; AmpC detergent: -10.3%; FMDV antiviral: -20.8%; AmpC inh no detg: -2.1%

How did COCCn1c(=S)[nH]c2cc(C(=O)N3CCc4ccccc43)ccc2c1=O do in these assays?
HCV inhibitor: inconclusive; HCMV inh: -69.9*; AmpC detergent: -14.2%; FMDV antiviral: 7.94µM*; AmpC inh no detg: -35.0%

What do the screens show for `COc1ccc(/C=N/Nc2cc(C)nc(NS(=O)(=O)c3ccc(C)cc3)n2)cc1`?
HCV inhibitor: 2.1%; HCMV inh: -62.2*; AmpC detergent: 0.2%; FMDV antiviral: 27.4%; AmpC inh no detg: -26.1%

Results for O=C(O)CC(Sc1ccc(Cl)cc1)C(=O)Nc1ccccc1 (centres undefined) ?
HCMV inh: -2.2

What do the screens show for `COC(=O)c1ccc(N=c2sc(C(=O)OC)cc(=O)n2C)cc1`?
HCV inhibitor: 10.6%; HCMV inh: 20.5; AmpC detergent: 0.1%; FMDV antiviral: 31.6µM*; AmpC inh no detg: -13.4%

How did CCc1ccc(NC(=O)Cn2cnc3sc(C)c(S(=O)(=O)N4CCOCC4)c3c2=O)cc1 do in these assays?
HCV inhibitor: 1.5%; HCMV inh: 24.3; AmpC detergent: -14.6%; FMDV antiviral: -13.7%; AmpC inh no detg: 0.0%

Results for COc1cccc(C(=O)OCCN2CCCCC2)c1 ?
HCV inhibitor: 16.4%; HCMV inh: -100.3*; AmpC detergent: 9.4%; FMDV antiviral: 4.1%; AmpC inh no detg: 3.0%

How did CC(=O)Nc1ccc(Oc2ccc([N+](=O)[O-])cc2Cl)cc1 do in these assays?
HCV inhibitor: -3.1%; HCMV inh: -16.1; AmpC detergent: 3.6%; FMDV antiviral: inconclusive; AmpC inh no detg: -8.7%

Results for CC(=O)c1cccc(S(=O)(=O)N2CCN(c3nc4cc(C)cc(C)c4cc3C#N)CC2)c1 ?
HCV inhibitor: 12.6µM*; HCMV inh: 4.5; AmpC detergent: -12.1%; FMDV antiviral: -22.2%; AmpC inh no detg: -1.3%

What do the screens show for `C#CCSc1nnnn1-c1cccc(Cl)c1`?
HCV inhibitor: 25.1µM*; HCMV inh: -4.9; AmpC detergent: 3.3%; FMDV antiviral: -14.1%; AmpC inh no detg: -25.5%

What do the screens show for `Cc1cccc(C)c1N(CC(=O)Nc1cc(Cl)ccc1Oc1ccccc1)S(C)(=O)=O`?
HCV inhibitor: inconclusive; HCMV inh: -11.8; AmpC detergent: inconclusive; FMDV antiviral: -25.8%; AmpC inh no detg: 0.159µM*

Results for CNC(=O)C12CC3CC(C1)CC(c1ccc(C)cc1)(C3)C2 ?
HCV inhibitor: -0.1%; HCMV inh: 31.0; AmpC detergent: -13.2%; FMDV antiviral: 0.6%; AmpC inh no detg: 50.1%

How did Clc1ccccc1CN(Cc1ccco1)Cc1nnnn1C1CCCC1 do in these assays?
HCV inhibitor: 10µM*; HCMV inh: 10.2; AmpC detergent: 5.5%; FMDV antiviral: -27.1%; AmpC inh no detg: -5.0%

Results for O=C(Sc1cccc2cccnc12)c1ccc(F)cc1 ?
HCMV inh: -100.1*; AmpC detergent: -17.8%; AmpC inh no detg: -28.5%[11.4 µM]

How did COc1ccc(N2CC(O)=C(c3nc(C)cs3)C2=N)cc1 do in these assays?
HCV inhibitor: -34.5%; HCMV inh: 29.8; AmpC detergent: -1.8%; AmpC inh no detg: -10.6%

Results for O=C(NN=Cc1cccc(O)c1O)c1ccccc1 ?
HCMV inh: -94.2*; FMDV antiviral: 11.7%

What do the screens show for `Cc1oc(-c2ccc(Cl)cc2)nc1CSCC(=O)NC1CCN(Cc2ccccc2)CC1`?
HCV inhibitor: 3.98µM*; HCMV inh: -84.8*; AmpC detergent: -5.7%; FMDV antiviral: inconclusive; AmpC inh no detg: 150.3%

What do the screens show for `O=c1c2ccccc2c(C=Nc2ccc(S(=O)(=O)Nc3ncccn3)cc2)c(O)n1-c1cccc(Cl)c1`?
HCMV inh: -6.7; AmpC detergent: 2.3%; AmpC inh no detg: -10.4%

How did COc1ccc2c(=O)c(-c3ccc4c(c3)OCO4)coc2c1 do in these assays?
HCV inhibitor: -11.0%[8.37 µM]; HCMV inh: 18.8; AmpC detergent: -7.1%; FMDV antiviral: -19.2%; AmpC inh no detg: -24.6%

What do the screens show for `COc1cc(/C=N/NC(=O)Nc2ccccc2)ccc1OC(C)=O`?
HCV inhibitor: 10.3%; HCMV inh: 45.3; AmpC detergent: inconclusive; FMDV antiviral: 30.4%; AmpC inh no detg: -19.8%

What do the screens show for `Cc1coc2c1c(C)cc1oc(=O)cc(C)c12`?
HCMV inh: -12.4; AmpC detergent: -6.3%; FMDV antiviral: 0.0%

How did CCCCN(CCCC)CC(O)Cn1cc(/C=C/C(=O)c2ccccc2)c2ccccc21 (centres undefined) do in these assays?
HCMV inh: -105.9*; AmpC detergent: 23.5%; FMDV antiviral: -15.2%

Results for Cc1cccc(-n2ncc3c(N4CCCC4)ncnc32)c1 ?
HCV inhibitor: inconclusive; HCMV inh: -1.7; AmpC detergent: -5.3%; AmpC inh no detg: -7.9%

How did COc1ccccc1-c1csc(C(C)(O)c2ccccc2)n1 (centres undefined) do in these assays?
HCMV inh: 5.7; FMDV antiviral: -20.8%

How did O=C(CSc1cn(CC(=O)N2CCCC2)c2ccccc12)Nc1cc(C(F)(F)F)ccc1Cl do in these assays?
HCMV inh: 11.6; AmpC detergent: 1.4%; FMDV antiviral: -15.9%

Results for COCCNC(=S)NCc1ccc2[nH]c3c(c2c1)CCCC3 ?
HCV inhibitor: -26.0%; HCMV inh: -72.6*; AmpC detergent: 1.2%; FMDV antiviral: 10.7%; AmpC inh no detg: -24.7%

What do the screens show for `CCS(=O)(=O)c1nc(S(=O)(=O)c2ccc(Cl)cc2)c(N2CCN(C)CC2)s1`?
HCV inhibitor: 15.9%; HCMV inh: -77.3*; AmpC detergent: 0.2%; FMDV antiviral: 0.1%; AmpC inh no detg: 78.0%

How did Cc1cccc(NC(=O)c2ccc(C3SCC(=O)N3CCc3ccccc3)cc2)c1C (centres undefined) do in these assays?
HCV inhibitor: inconclusive; HCMV inh: -72.1*; AmpC detergent: -12.4%; FMDV antiviral: inconclusive; AmpC inh no detg: -11.9%

How did CCc1c(C)c2ccc(O)c(CN3CCN(c4ccccc4)CC3)c2oc1=O do in these assays?
HCMV inh: -60.6*; AmpC detergent: 21.1%; FMDV antiviral: inconclusive
